# Measured values: article PMC13494018
# A number with no mark means an inactive call. No rule for the calls is given here.
# B1: design_618_d4ffd631-0ea2-432e-ba0f-bd3d6297b2a0_1624_dldesign_0_cycle1_af2pred (protein)
# chain: MKAEVEALREQVSKAVNAATKAGSAAALKDGLASSQKLSEVMEEVGELVKKGNEATKKGEYEEALKYYQKAIEIATDAKAYFEKVAAA
# B2: design_618_d4ffd631-0ea2-432e-ba0f-bd3d6297b2a0_1628_dldesign_0_cycle1_af2pred (protein)
# chain: AAQAQADQITKAAAEAAIKSAKAMVDINLESARKLAEVAADLGKAAPATAAEIKAAAKAVIEEADKKEAEKA
# B3: design_618_d4ffd631-0ea2-432e-ba0f-bd3d6297b2a0_1745_dldesign_0_cycle1_af2pred (protein)
# chain: SAARLAEQRARAAELRERAEEALKRAEQVEKKNPAAGAAVRALVRQALRQVELGLADPENAERYLDSARRNLEVAQGIIDATL
# B4: design_618_d4ffd631-0ea2-432e-ba0f-bd3d6297b2a0_2000_dldesign_0_cycle1_af2pred (protein)
# chain: RAAAVEAALAYARAVAETDASLEAARAAFERAKALLPEAPEAAGTLAGAALVAGSNPALGERLFAAGAARAA
# B5: design_618_d4ffd631-0ea2-432e-ba0f-bd3d6297b2a0_2021_dldesign_0_cycle1_af2pred (protein)
# chain: AALAAQGRAIARTMRIAVLNAATAAEAAAIADTFGTTLLNLADLASPEEQRAIVEATRAEAEEVAAENPEAGAAVAATAERLRAHVEA
# B6: design_618_d4ffd631-0ea2-432e-ba0f-bd3d6297b2a0_2173_dldesign_0_cycle1_af2pred (protein)
# chain: SSAKEKAKKLAEEAKKIADKAIAQAKALAADKGAANAVLLDAIKELSELAKKAYALDPAYADKINAYAQELVKQMAAIAG
# B7: design_618_d4ffd631-0ea2-432e-ba0f-bd3d6297b2a0_2235_dldesign_0_cycle1_af2pred (protein)
# chain: EEDEKILESAKKMKEVAKDLAEYAKTSTAEVAKIAANSAEALARILKETAKESKKKEEIEKLAKEAEEYAKEAKETAKKK
# B8: design_618_d4ffd631-0ea2-432e-ba0f-bd3d6297b2a0_2243_dldesign_0_cycle1_af2pred (protein)
# chain: AAAAATALAKATAEALVRSAERGNAETARKLAEVAKGLAEGEAAAGDEEAAKAAAEAAKKIEAIAKEKAA
# B9: design_618_d4ffd631-0ea2-432e-ba0f-bd3d6297b2a0_2266_dldesign_0_cycle1_af2pred (protein)
# chain: SADVELGKEKGKELAEKIKEAAKKGLKAGDPEAAGKEMNKIVQEAIKFAATLSPEAASVLLSIVIETAKEESAKLKAA
# B10: design_618_d4ffd631-0ea2-432e-ba0f-bd3d6297b2a0_2296_dldesign_0_cycle1_af2pred (protein)
# chain: DKYATEAKKYAEEAEKLAKEAKKEAKKVGEAAKELAKQAEAAAKTAKIAAEGAEAATDPAARALALKVAEQAYKQAKKLLKEIKKL
# B11: design_618_d4ffd631-0ea2-432e-ba0f-bd3d6297b2a0_2309_dldesign_0_cycle1_af2pred (protein)
# chain: AGLEIANKALQLAAEATAALKAAAKGTAAEVEALAKKYLDEAKKLKEQATTPQAKAAANIAISAVTTAKKAALAAVA
# B12: design_618_d4ffd631-0ea2-432e-ba0f-bd3d6297b2a0_2461_dldesign_0_cycle1_af2pred (protein)
# chain: STAFFQEATKLIEEAGEVANRVPEVAPLANKAITAASKAMLAAAQGNEAAAKAYFDEAKKLLEEAKKKAKELLE
# B13: design_618_d4ffd631-0ea2-432e-ba0f-bd3d6297b2a0_2465_dldesign_0_cycle1_af2pred (protein)
# chain: AAAAQAAAILAAAQQGINDTTALLEKYKDVATPETVALFNKALAYFSKAAALALRGTQPAEAAAALAKGQEEAKKGEELLKKEVE
# B14: design_619_5728adc2-0aea-404f-92dd-a4575c53f550_74_dldesign_0_cycle1_af2pred (protein)
# chain: DLDAVIATGMLALGKANAALAAARAGTATAAELEAAAAEAEAAAALAAALAAQSSTMAWLAAQLKKAAAELRAAAAKLKA
# B15: design_619_5728adc2-0aea-404f-92dd-a4575c53f550_103_dldesign_0_cycle1_af2pred (protein)
# chain: SEAERYAEAAKKLAQVAKDIAAAFPANPELKKEAEKAKKYAEKAEKLVKEGGSAEEVLKEYEKARAALARATKLAIAA
# B16: design_619_5728adc2-0aea-404f-92dd-a4575c53f550_130_dldesign_0_cycle1_af2pred (protein)
# chain: DELFARLEELARALVEEAAKRSPELADIILESYEEGKKIAEELGFGPVTAIAIAAALALRRDPEAGALLRQVFVEVARAAIEAQ
# B17: design_619_5728adc2-0aea-404f-92dd-a4575c53f550_132_dldesign_0_cycle1_af2pred (protein)
# chain: AEAAAALAAAMRAATDAAVAEAATGTGEGIAKALHVANLARAAAEANPETAAEHRAYAERALAAAKAAQAAAIAAA
# B18: design_619_5728adc2-0aea-404f-92dd-a4575c53f550_149_dldesign_0_cycle1_af2pred (protein)
# chain: SPAQEAARAEADRAAEAIAAFAKQIAAAASPELAKEVLAAAEKAAAALAAAKELPAEEARAATDAVWAAANRAAAAAMRQVLAQTT
# B19: design_619_5728adc2-0aea-404f-92dd-a4575c53f550_175_dldesign_0_cycle1_af2pred (protein)
# chain: AAAQQQAIGNAAIRTADIAMATAKKLIKEDPAKGKEVAEQAVGILEGAAKAAPSTAATLLAEAKKVKEETEKAIKEA
# B20: design_619_5728adc2-0aea-404f-92dd-a4575c53f550_189_dldesign_0_cycle1_af2pred (protein)
# chain: DPATVRGLAAMAALALQAGVTGGPEVGAANLRNVAKLAAARGTPEAAEIAKKAEEAAKEADNPEKVKEYQAYFEEIAKA
# B21: design_619_5728adc2-0aea-404f-92dd-a4575c53f550_252_dldesign_0_cycle1_af2pred (protein)
# chain: AAKEIAKQAQEAGKAAIAAAEALGKAKDPEEAKQMQEIAKALQQNAQAAAKAGDAKVAQAALNALRGLLRNAEAALAAAK
# B22: design_619_5728adc2-0aea-404f-92dd-a4575c53f550_253_dldesign_0_cycle1_af2pred (protein)
# chain: AAAAAEAAVAAAMAQINALVAEANRLLIEAQKTGNVELAKKAYELAEKAAAVGKATPALAKMAEALSKVVKEMAKATIKQAEAQA
# B23: design_619_5728adc2-0aea-404f-92dd-a4575c53f550_302_dldesign_0_cycle1_af2pred (protein)
# chain: EREEVLREAIELLEKTAEAAKALGTPAGEILAASARALARLLREQRDEISLEGAKGYLELAKQLAAGVEAA
# B24: design_619_5728adc2-0aea-404f-92dd-a4575c53f550_396_dldesign_0_cycle1_af2pred (protein)
# chain: DEAKKQAEKHYKLAKEHLEKAIASKDEKEAKAHVSRARLNALAAASLDPSVAPEMLAMLKATAEALKDHPEAKAEAEEAAKLVAQLA
# B25: design_619_5728adc2-0aea-404f-92dd-a4575c53f550_437_dldesign_0_cycle1_af2pred (protein)
# chain: AAAEEAALAKAKKEAAEAAVKAVEYAARAGDPALAAKATRLLHEAQLTTDLEEAKKYLEEIKKLLKEAKERAE
# B26: design_619_5728adc2-0aea-404f-92dd-a4575c53f550_440_dldesign_0_cycle1_af2pred (protein)
# chain: VTPEASKIAANSALALAKNILENVGVMSPEEAAGAVQVVVDLVKNSLPSEKEKHVEIAEVLKEAAKKNPANAAVLEAGAKAIEEIL
# B27: design_619_5728adc2-0aea-404f-92dd-a4575c53f550_447_dldesign_0_cycle1_af2pred (protein)
# chain: EELVKKAKEETTKLLEKAKEEAPGLGTLALNSFNNGFKEGVKEAYERLKKLYEWVTANATTPEQKKVAELIKKAYEVAKKAAEA
# B28: design_619_5728adc2-0aea-404f-92dd-a4575c53f550_521_dldesign_0_cycle1_af2pred (protein)
# chain: GEEEELKKKQQEVAERAKEAAELAKEAAKLSGQTEVANAVEAAAKQAAAAAEADPSAVESQLKFVEQLLEIALAALAAAKAAAAAA
# B29: design_619_5728adc2-0aea-404f-92dd-a4575c53f550_548_dldesign_0_cycle1_af2pred (protein)
# chain: AALRHRTMAALFGRAVTLTGEAGRQAALNAAQMAAVLDPAAGAEFAAAIAEAAKATGDAGVHAVAAEFAAKEAAAAAAAAA
# B30: design_619_5728adc2-0aea-404f-92dd-a4575c53f550_577_dldesign_0_cycle1_af2pred (protein)
# chain: AESIAREAVAQIAALAAAGVADPAAKGEQATAILQTAAAAQKAIRAAGGPESLLNAVQAAAGAAIAALVA
# B31: design_619_5728adc2-0aea-404f-92dd-a4575c53f550_605_dldesign_0_cycle1_af2pred (protein)
# chain: GQVAVNAAKGVAKTAISYAERLAKVEGEEGKKFLEEVKKETTKLVEEAKKSTPEKAQQLLAELVDLMKEVAERAAAAEAAAAAAAA
# B32: design_619_5728adc2-0aea-404f-92dd-a4575c53f550_649_dldesign_0_cycle1_af2pred (protein)
# chain: GEELAKEVEKKAKEVLEKVKEKAKEIAAKGTPEQAREAKGLVARARAYAIAAVGAARTIPELAKRYLELAKKEAERL
# B33: design_619_5728adc2-0aea-404f-92dd-a4575c53f550_740_dldesign_0_cycle1_af2pred (protein)
# chain: GAAEEARRLVEEVEAALKEAEAAAAADAAEGLRAAGELAVLAAEAAARALRLGDEEAFRRISAAIARATALAQQLAA
# B34: design_619_5728adc2-0aea-404f-92dd-a4575c53f550_766_dldesign_0_cycle1_af2pred (protein)
# chain: MLGAEWARQQARRTAERAAELLAADPAAGAAAFARARTIVELAKGIDPEVGKAAQAEVEAIEAQAKAAAAAA
# B35: design_619_5728adc2-0aea-404f-92dd-a4575c53f550_927_dldesign_0_cycle1_af2pred (protein)
# chain: AAALDSARGEAAVTAAKLYGLAYKLDPELGAQAAAALAAILRDKATAVEGAKAAAAVAEKLKEKDPENAGELEKKLKELAEKLKAA
# B36: design_619_5728adc2-0aea-404f-92dd-a4575c53f550_930_dldesign_0_cycle1_af2pred (protein)
# chain: GEVKEQAEKELKKLEEAAKKTEEEAKKAAKAGATVAAAQIKATVKAALKNAKELFEKDPEQGLQAAKAALQVAETLLESAKGLIKAA
# B37: design_619_5728adc2-0aea-404f-92dd-a4575c53f550_1042_dldesign_0_cycle1_af2pred (protein)
# chain: DAKEHAERALELAKEAAESGSVALASRAMQELALAINADPALGAEAAKEAAKIFAKNPELAGFGEAAVAIAA
# B38: design_619_5728adc2-0aea-404f-92dd-a4575c53f550_1087_dldesign_0_cycle1_af2pred (protein)
# chain: GPEVAERVARSARGIAEVLRGLADSIRAAGGSPAAEERVRAAAEEAERLAREAEEAAGDAEVARRLAEEANRLLQEATAVAMADLQAV
# Target: CD276, Q5ZPR3
# Sequence (Q5ZPR3 whole entry): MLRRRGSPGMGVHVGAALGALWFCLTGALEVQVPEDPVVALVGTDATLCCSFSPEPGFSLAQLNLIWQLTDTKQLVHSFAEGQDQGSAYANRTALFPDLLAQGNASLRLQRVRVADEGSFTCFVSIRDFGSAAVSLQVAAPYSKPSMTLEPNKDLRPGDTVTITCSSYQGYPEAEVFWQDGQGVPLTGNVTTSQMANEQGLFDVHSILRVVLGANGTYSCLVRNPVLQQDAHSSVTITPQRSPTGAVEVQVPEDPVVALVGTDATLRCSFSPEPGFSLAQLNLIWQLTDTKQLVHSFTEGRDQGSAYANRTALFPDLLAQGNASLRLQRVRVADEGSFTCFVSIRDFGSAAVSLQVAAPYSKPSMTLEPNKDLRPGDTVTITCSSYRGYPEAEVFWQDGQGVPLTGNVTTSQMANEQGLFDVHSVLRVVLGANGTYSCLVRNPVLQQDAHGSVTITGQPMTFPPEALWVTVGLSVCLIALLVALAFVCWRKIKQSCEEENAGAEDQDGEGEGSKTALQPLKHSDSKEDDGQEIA
row,Binder,binding in a display sort
1,B1,not found
2,B2,not found
3,B3,not found
4,B4,not found
5,B5,not found
6,B6,not found
7,B7,not found
8,B8,not found
9,B9,not found
10,B10,not found
11,B11,not found
12,B12,not found
13,B13,not found
14,B14,not found
15,B15,not found
16,B16,not found
17,B17,not found
18,B18,not found
19,B19,not found

row,Binder,binding in a display sort
1,B20,not found
2,B21,not found
3,B22,not found
4,B23,not found
5,B24,not found
6,B25,not found
7,B26,not found
8,B27,not found
9,B28,not found
10,B29,not found
11,B30,not found
12,B31,not found
13,B32,not found
14,B33,not found
15,B34,binds (active)
16,B35,not found
17,B36,not found
18,B37,not found
19,B38,not found
